The nature of this assay: modulators of CD8 T cell-vesicle binding, confirmation, cherry-picked primary hits, two concentrations (AID 2810).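 For all read-outs here: lower values mean blocking of vesicle binding.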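 For percent response (vesicle binding): ratio of mean FL2 vesicle stain of CD8+ cells to that row's control.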 The conditions noted are these: 2C CD8+ T cell-vesicle binding, flow cytometry; for double positive events: CD8+/vesicle+ events. Background: A flow cytometer gives signals particle by particle.
[1] abbreviates: at 15.4 µM, stronger effect = lower value.

Structures are written as SMILES. Hit rate of the full screen: of about 1,200 compounds, about 65 (5%) were called active.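 Rule for the calls: active = at either tested dose, response and 90th-percentile vesicle-stain brightness of CD8 cells under set limits and under 9% cells vesicle-bound; inactive = the rest.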 The full list was thinned out, with actives kept by preference.

With `COc1ccc(C(=O)N2CCN(c3ccc(NC(=O)Cc4ccccc4)cc3)CC2)cc1`, the double positive events reads like this: (at 7.7 µM) 25.4%; under setting [1], 23.5%. The percent response (vesicle binding) is 291% (inactive) under setting [1] and 635% (response, at 7.7 µM).

On to `COc1ccccc1CNC(=O)COc1ccc(C)cc1`, for which the double positive events is 13.1% (at 7.7 µM) and 5.2% under setting [1]. For the same molecule, the percent response (vesicle binding) by setting is: under setting [1], 56.4% (active); (response, at 7.7 µM) 222%.

For the molecule `CCOC(=O)CSc1nnc(-c2ccc(Cl)cc2Cl)o1`, the double positive events is, setting by setting: (at 7.7 µM) 16.3%; under setting [1], 10.1%. The percent response (vesicle binding) reads like this: under setting [1], 118% (inactive); (response, at 7.7 µM) 276%.

With `COc1ccccc1CNC(=O)C1CCC1`, the double positive events was determined as 33.3% (at 7.7 µM) and 24.2% under setting [1]. The percent response (vesicle binding) is, setting by setting: under setting [1], 232% (inactive); (response, at 7.7 µM) 953%.

As for `Cc1cc(C)cc(NC(=O)CC23CC4CC(C2)CC(n2nnc(C)n2)(C4)C3)c1`, the double positive events is, setting by setting: (at 7.7 µM) 6.1%; under setting [1], 35.3%. Also, the percent response (vesicle binding) by setting is: under setting [1], 236% (inactive); (response, at 7.7 µM) 200%.

In the case of `O=C(/C(=N\Nc1ccc(Br)cc1)Sc1nnnn1-c1ccccc1)c1ccccc1`, the double positive events is, setting by setting: (at 7.7 µM) 9.1%; under setting [1], 14.4%. The percent response (vesicle binding) is, setting by setting: under setting [1], 176% (inactive); (response, at 7.7 µM) 308%.

Turning to `O=C(NCCN1CCN(c2ccccc2)CC1)c1cccc(Br)c1`, the double positive events is 24.2% (at 7.7 µM) and 13.3% under setting [1]. Moreover, the percent response (vesicle binding) under setting [1] is 252% (inactive) and the percent response (vesicle binding) (response, at 7.7 µM) came out at 278%.

With `COc1ccc([N+](=O)[O-])cc1N(CC(=O)O)S(C)(=O)=O`, the double positive events by setting is: (at 7.7 µM) 9.6%; under setting [1], 19.3%. The percent response (vesicle binding) under setting [1] is 127% (inactive) and the percent response (vesicle binding) (response, at 7.7 µM) is 281%.

Turning to `CCOC(=O)C1CCN(C(=O)CN2C(=O)c3ccccc3S2(=O)=O)CC1`, the double positive events is, setting by setting: (at 7.7 µM) 13%; under setting [1], 23%. For the same molecule, the percent response (vesicle binding) is, setting by setting: under setting [1], 203% (inactive); (response, at 7.7 µM) 166%.

For the molecule `Cc1cccc(NS(=O)(=O)c2ccc(Oc3ccccc3)cc2)n1`, the double positive events is, setting by setting: (at 7.7 µM) 19.3%; under setting [1], 10.1%. The percent response (vesicle binding) under setting [1] was 148% (inactive) and the percent response (vesicle binding) (response, at 7.7 µM) was 86.6%.

In the case of `O=C(O)C1CCC(Cn2c(SCc3cc(=O)n4cc(Cl)ccc4n3)nc3ccsc3c2=O)CC1` (stereo unspecified), the double positive events by setting is: (at 7.7 µM) 29.3%; under setting [1], 9%. Moreover, the percent response (vesicle binding) under setting [1] is 76.3% (inactive) and the percent response (vesicle binding) (response, at 7.7 µM) came to 339%.

Molecule `CCC(=O)NC(NC(=S)Nc1c(C)n(C)n(-c2ccccc2)c1=O)C(Cl)(Cl)Cl` (stereo unspecified) came in with a double positive events (at 7.7 µM) of 16.1% and a double positive events under setting [1] of 13.9%. Also, the percent response (vesicle binding) is 129% (inactive) under setting [1] and 201% (response, at 7.7 µM).

`COc1cc2ccccc2cc1C(=O)NC1CCCCC1`: the double positive events (at 7.7 µM) turned out to be 11.7% and the double positive events under setting [1] came out at 19%. Besides, the percent response (vesicle binding) by setting is: under setting [1], 121% (inactive); (response, at 7.7 µM) 368%.

With `Cc1sc2ncnc(NCC(C)(C)N3CCOCC3)c2c1C`, the double positive events reads like this: (at 7.7 µM) 6.4%; under setting [1], 1.9%. In addition, the percent response (vesicle binding) is 49.2% (active) under setting [1] and 251% (response, at 7.7 µM).

On to `O=C(c1ccc(N2C(=O)C3CC=C(Cl)CC3C2=O)cc1)N1CCCCC1` (stereo unspecified), for which the double positive events by setting is: (at 7.7 µM) 19.3%; under setting [1], 5.2%. Moreover, the percent response (vesicle binding) is 56.9% (active) under setting [1] and 195% (response, at 7.7 µM).

Regarding `O=C(c1ccco1)N1CCN(C(c2ccccc2Cl)c2nnnn2Cc2ccco2)CC1` (stereo unspecified), the double positive events by setting is: (at 7.7 µM) 15.1%; under setting [1], 6.3%. Besides, the percent response (vesicle binding) under setting [1] was 40.7% (active) and the percent response (vesicle binding) (response, at 7.7 µM) is 456%.

On to `CCOC(=O)C1(Cc2cccc(OC)c2)CCN(Cc2ccc3c(c2)OCCO3)CC1`, for which the double positive events is, setting by setting: (at 7.7 µM) 13%; under setting [1], 17.1%. The percent response (vesicle binding) reads like this: under setting [1], 114% (inactive); (response, at 7.7 µM) 148%.

The molecule `O=C(CC1=NCCNC(c2ccccc2)C1)c1ccccc1O` (stereo unspecified) gave a double positive events (at 7.7 µM) of 6.2% and a double positive events under setting [1] of 1.7%. In addition, the percent response (vesicle binding) is 65.1% (inactive) under setting [1] and 316% (response, at 7.7 µM).

On to `COc1ccc(N(CC(=O)NCCC2=CCCCC2)S(=O)(=O)c2ccc(C)cc2)cc1OC`, for which the double positive events stood at 8.6% (at 7.7 µM) and 22.9% under setting [1]. Further, the percent response (vesicle binding) runs as follows: under setting [1], 140% (inactive); (response, at 7.7 µM) 96.7%.

Turning to `COc1ccc(C(=O)CSc2nnc(CNC(=O)c3ccc(OC)c(OC)c3)n2C)cc1`, the double positive events is, setting by setting: (at 7.7 µM) 7.6%; under setting [1], 15.6%. Also, the percent response (vesicle binding) is 136% (inactive) under setting [1] and 300% (response, at 7.7 µM).

For `O=C(/C=C/c1ccccc1)OCC(=O)c1ccc[nH]1`, the double positive events reads like this: (at 7.7 µM) 14.3%; under setting [1], 30.2%. Further, the percent response (vesicle binding) by setting is: under setting [1], 439% (inactive); (response, at 7.7 µM) 424%.

With `Cc1c2cccn2cc[n+]1C`, the double positive events is, setting by setting: (at 7.7 µM) 16.6%; under setting [1], 4.4%. In addition, the percent response (vesicle binding) under setting [1] was 29.6% (active) and the percent response (vesicle binding) (response, at 7.7 µM) came out at 159%.

Molecule `COc1ccc(OC)c(NC(=O)c2ccccc2SC)c1` yielded a double positive events (at 7.7 µM) of 56.3%. Also, under setting [1], the double positive events came out at 35.3% and the percent response (vesicle binding) was 242% (inactive).

With `NC(=O)C1CCN(c2nc(-c3cc4ccccc4o3)cs2)CC1`, the double positive events came to 28.4% (at 7.7 µM) and 8% under setting [1]. The percent response (vesicle binding) is, setting by setting: under setting [1], 128% (inactive); (response, at 7.7 µM) 459%.

For the molecule `Cc1cc(C)c(/C=N/NC(N)=O)c(C)c1/C=N/NC(N)=O`, the double positive events is, setting by setting: (at 7.7 µM) 38.1%; under setting [1], 18.6%. Moreover, the percent response (vesicle binding) by setting is: under setting [1], 240% (inactive); (response, at 7.7 µM) 428%.

In the case of `COc1ccc(C2=CC(=O)CC(c3ccc(OC)cc3)C2)cc1` (stereo unspecified), the double positive events (at 7.7 µM) was 14.8% and the double positive events under setting [1] came out at 3.2%. Also, the percent response (vesicle binding) is, setting by setting: under setting [1], 110% (inactive); (response, at 7.7 µM) 120%.

As for `COc1cc(CNCc2cccnc2)ccc1OCC(=O)NC1CCCCC1`, the double positive events is, setting by setting: (at 7.7 µM) 18.4%; under setting [1], 5.7%. The percent response (vesicle binding) under setting [1] was 32.6% (active) and the percent response (vesicle binding) (response, at 7.7 µM) is 303%.

Consider `Cc1nc2sc(C(c3ccccc3)N3CCN(c4ccccc4F)CC3)c(O)n2n1` (stereo unspecified), for which the double positive events stood at 38.2% (at 7.7 µM) and 4.2% under setting [1]. Further, the percent response (vesicle binding) under setting [1] is 142% (inactive) and the percent response (vesicle binding) (response, at 7.7 µM) stood at 239%.

Turning to `CCNC(=O)CSc1nc(-c2ccccc2)cs1`, the double positive events (at 7.7 µM) turned out to be 25.1% and the double positive events under setting [1] was 14.3%. Further, the percent response (vesicle binding) by setting is: under setting [1], 215% (inactive); (response, at 7.7 µM) 240%.

Regarding `O=C(c1ccco1)N1CCN(c2ncccn2)CC1`, the double positive events by setting is: (at 7.7 µM) 27.2%; under setting [1], 11.7%. The percent response (vesicle binding) reads like this: under setting [1], 199% (inactive); (response, at 7.7 µM) 331%.

Turning to `COc1ccc(C2=Nc3cc(C)ccc3OC2)cc1`, the double positive events (at 7.7 µM) was 12.1% and the double positive events under setting [1] is 2%. In addition, the percent response (vesicle binding) was 53.5% (active) under setting [1] and 546% (response, at 7.7 µM).

As for `O=C(Nc1ccccc1)N1CCc2c([nH]c3ccccc23)C1C(F)(F)F` (stereo unspecified), the double positive events (at 7.7 µM) turned out to be 14% and the double positive events under setting [1] was found to be 38.4%. In addition, the percent response (vesicle binding) by setting is: under setting [1], 145% (inactive); (response, at 7.7 µM) 187%.

For `COCCCN1CCc2[nH]c(=S)[nH]c(=O)c2C1`, the double positive events reads like this: (at 7.7 µM) 27.3%; under setting [1], 2%. The percent response (vesicle binding) by setting is: under setting [1], 16.7% (active); (response, at 7.7 µM) 272%.

The values above are taken from PubChem BioAssay AID2810 (NMMLSC, 2010).
